# Reference: ChEMBL document CHEMBL1961873, “Compounds: GSK PKIS; Assays: Nanosyn kinase panel” (2012)
# Legend:
# [1] = target: Sphingosine kinase 1 (Homo sapiens) (UniProt Q9NYA1); settings: at 1 µM;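 further: mean SPHK1 inhibition value reported from the GSK PKIS kinase panel screen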
# [2] = target: T1, Sphingosine kinase 2 (Homo sapiens) (UniProt Q9NRA0); settings: at 0.1 µM
# T1 sequence (whole entry): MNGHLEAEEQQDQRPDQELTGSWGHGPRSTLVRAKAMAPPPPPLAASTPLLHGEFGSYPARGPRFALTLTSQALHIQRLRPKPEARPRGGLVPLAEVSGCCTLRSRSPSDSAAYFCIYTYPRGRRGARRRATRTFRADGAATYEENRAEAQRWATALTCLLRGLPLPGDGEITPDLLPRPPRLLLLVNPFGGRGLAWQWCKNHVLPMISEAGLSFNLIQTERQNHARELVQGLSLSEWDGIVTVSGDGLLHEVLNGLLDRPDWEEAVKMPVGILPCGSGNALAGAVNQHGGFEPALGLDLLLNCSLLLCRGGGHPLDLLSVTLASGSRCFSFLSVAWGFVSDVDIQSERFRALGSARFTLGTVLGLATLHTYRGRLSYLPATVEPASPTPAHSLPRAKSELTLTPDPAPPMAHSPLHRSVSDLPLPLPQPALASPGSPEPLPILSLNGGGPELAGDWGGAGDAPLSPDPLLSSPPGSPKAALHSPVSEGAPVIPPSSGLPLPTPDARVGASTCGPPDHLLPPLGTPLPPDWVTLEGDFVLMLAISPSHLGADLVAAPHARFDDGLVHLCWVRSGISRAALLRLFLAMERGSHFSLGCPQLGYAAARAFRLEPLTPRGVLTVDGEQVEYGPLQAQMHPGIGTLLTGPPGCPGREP
# [3] = target: T1, Sphingosine kinase 2 (Homo sapiens); settings: at 1 µM
# [4] = target: Casein kinase II subunit alpha (Homo sapiens) (UniProt P68400); settings: at 0.1 µM
# Sequence of Casein kinase II subunit alpha (Homo sapiens) (P68400 whole entry, looked up): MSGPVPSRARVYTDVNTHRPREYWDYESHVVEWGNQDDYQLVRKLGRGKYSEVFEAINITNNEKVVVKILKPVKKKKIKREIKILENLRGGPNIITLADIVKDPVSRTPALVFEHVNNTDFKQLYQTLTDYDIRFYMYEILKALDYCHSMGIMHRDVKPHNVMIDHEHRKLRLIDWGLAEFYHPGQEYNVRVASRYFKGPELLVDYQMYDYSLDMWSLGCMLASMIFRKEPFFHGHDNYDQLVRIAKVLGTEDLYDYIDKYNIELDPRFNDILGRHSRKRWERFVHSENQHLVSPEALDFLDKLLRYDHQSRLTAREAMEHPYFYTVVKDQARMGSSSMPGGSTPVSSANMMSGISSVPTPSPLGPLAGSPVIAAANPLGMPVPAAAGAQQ
# [5] = target: Casein kinase II subunit alpha (Homo sapiens) (UniProt P68400); settings: at 1 µM
# [6] = target: T2, Inhibitor of nuclear factor kappa-B kinase subunit alpha (Homo sapiens) (UniProt O15111); settings: at 0.1 µM
# T2 sequence (whole entry): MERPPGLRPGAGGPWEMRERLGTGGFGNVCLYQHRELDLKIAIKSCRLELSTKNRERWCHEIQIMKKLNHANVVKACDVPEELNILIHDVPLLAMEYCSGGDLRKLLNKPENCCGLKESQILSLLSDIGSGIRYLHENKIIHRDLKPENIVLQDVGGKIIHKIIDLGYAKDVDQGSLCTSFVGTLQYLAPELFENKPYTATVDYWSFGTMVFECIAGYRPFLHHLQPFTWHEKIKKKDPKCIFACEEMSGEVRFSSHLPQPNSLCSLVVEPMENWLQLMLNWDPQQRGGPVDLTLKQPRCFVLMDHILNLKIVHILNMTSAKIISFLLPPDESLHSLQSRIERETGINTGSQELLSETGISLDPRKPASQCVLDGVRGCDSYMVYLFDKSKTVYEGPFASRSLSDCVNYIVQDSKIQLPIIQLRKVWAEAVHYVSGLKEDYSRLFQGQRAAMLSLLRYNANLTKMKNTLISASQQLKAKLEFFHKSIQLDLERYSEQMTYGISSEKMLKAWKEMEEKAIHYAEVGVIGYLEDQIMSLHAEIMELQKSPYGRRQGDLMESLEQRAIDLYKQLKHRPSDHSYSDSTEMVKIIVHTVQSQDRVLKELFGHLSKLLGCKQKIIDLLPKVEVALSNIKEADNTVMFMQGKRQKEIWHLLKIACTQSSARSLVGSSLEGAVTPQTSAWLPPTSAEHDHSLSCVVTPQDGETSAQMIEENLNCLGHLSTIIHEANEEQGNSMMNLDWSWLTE
# [7] = target: T2, Inhibitor of nuclear factor kappa-B kinase subunit alpha (Homo sapiens); settings: at 1 µM
# [8] = target: T3, Inhibitor of nuclear factor kappa-B kinase subunit beta (Homo sapiens) (UniProt O14920); settings: at 0.1 µM
# T3 sequence (whole entry): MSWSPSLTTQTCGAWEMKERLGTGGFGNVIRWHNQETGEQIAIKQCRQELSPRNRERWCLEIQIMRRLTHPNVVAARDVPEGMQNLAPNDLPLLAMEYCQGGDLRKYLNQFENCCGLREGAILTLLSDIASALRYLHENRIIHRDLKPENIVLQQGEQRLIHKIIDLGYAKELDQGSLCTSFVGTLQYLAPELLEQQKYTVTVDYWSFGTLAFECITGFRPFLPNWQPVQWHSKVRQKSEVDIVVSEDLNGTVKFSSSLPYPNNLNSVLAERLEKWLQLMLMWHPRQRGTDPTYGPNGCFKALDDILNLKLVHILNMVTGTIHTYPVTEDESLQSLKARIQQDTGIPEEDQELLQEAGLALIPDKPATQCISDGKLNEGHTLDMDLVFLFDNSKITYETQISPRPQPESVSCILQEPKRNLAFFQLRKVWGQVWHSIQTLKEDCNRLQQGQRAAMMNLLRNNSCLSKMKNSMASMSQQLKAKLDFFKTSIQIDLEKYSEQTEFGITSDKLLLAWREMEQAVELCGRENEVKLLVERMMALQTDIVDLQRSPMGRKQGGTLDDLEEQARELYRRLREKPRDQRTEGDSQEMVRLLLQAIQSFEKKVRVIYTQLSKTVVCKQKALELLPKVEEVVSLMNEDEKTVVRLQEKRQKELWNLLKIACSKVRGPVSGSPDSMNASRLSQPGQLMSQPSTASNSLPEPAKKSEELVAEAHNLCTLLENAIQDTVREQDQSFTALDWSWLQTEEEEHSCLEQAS
# [9] = target: T3, Inhibitor of nuclear factor kappa-B kinase subunit beta (Homo sapiens); settings: at 1 µM
# [10] = target: T4, Inhibitor of nuclear factor kappa-B kinase subunit epsilon (Homo sapiens) (UniProt Q14164); settings: at 0.1 µM
# T4 sequence (whole entry): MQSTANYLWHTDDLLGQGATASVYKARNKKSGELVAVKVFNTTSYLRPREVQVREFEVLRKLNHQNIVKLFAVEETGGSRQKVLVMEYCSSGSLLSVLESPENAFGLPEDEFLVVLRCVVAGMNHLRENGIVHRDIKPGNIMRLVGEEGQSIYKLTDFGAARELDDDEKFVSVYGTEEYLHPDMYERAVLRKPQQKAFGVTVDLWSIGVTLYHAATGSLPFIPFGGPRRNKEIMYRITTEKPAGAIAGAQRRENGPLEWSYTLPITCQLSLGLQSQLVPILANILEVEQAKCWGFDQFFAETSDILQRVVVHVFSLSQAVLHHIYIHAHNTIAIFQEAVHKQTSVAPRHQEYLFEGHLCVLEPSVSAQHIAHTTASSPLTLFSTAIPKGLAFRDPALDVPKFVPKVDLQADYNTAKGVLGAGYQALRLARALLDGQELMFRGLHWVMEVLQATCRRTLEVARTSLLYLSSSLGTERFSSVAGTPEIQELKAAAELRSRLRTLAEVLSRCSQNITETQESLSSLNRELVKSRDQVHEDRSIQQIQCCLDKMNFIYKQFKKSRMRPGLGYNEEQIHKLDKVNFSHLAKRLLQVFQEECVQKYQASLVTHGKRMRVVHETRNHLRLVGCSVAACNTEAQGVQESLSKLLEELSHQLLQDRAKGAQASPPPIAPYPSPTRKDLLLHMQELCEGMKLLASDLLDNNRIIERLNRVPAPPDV
# [11] = target: T4, Inhibitor of nuclear factor kappa-B kinase subunit epsilon (Homo sapiens); settings: at 1 µM
# [12] = target: T5, Serine/threonine-protein kinase Nek1 (Homo sapiens) (UniProt Q96PY6); settings: at 0.1 µM
# T5 sequence (whole entry): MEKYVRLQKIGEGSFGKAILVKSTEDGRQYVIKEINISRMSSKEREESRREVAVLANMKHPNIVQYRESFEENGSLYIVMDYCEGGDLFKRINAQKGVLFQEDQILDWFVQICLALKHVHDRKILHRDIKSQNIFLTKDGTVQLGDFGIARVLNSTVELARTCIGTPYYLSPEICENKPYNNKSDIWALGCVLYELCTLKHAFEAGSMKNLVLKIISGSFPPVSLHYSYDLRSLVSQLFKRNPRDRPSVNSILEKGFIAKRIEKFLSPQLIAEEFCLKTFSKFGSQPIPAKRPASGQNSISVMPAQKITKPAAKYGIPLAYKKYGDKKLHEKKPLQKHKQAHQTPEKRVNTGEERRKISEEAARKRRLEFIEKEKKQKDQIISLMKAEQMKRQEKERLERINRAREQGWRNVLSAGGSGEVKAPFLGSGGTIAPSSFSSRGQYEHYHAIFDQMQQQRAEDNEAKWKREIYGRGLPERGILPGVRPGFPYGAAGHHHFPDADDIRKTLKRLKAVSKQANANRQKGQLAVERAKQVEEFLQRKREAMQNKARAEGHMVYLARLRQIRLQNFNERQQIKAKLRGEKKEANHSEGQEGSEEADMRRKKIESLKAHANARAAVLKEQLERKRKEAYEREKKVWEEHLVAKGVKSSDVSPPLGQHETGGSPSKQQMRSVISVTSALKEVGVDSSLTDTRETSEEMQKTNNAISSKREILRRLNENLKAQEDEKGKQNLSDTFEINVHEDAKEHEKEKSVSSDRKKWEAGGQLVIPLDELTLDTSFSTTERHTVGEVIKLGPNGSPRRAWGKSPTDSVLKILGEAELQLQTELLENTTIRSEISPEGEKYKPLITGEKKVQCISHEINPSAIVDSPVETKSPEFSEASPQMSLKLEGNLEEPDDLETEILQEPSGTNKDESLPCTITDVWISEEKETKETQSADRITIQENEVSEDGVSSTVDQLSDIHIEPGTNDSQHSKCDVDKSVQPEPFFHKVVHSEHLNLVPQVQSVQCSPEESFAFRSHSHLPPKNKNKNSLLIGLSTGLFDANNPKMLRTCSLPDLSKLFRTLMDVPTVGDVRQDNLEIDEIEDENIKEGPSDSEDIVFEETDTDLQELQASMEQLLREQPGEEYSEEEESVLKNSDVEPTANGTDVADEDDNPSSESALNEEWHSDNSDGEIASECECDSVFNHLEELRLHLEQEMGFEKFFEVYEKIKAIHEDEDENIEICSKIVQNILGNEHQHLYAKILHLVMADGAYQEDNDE
# [13] = target: T5, Serine/threonine-protein kinase Nek1 (Homo sapiens); settings: at 1 µM
# [14] = target: T6, Serine/threonine-protein kinase Nek2 (Homo sapiens) (UniProt P51955); settings: at 0.1 µM
# T6 sequence (whole entry): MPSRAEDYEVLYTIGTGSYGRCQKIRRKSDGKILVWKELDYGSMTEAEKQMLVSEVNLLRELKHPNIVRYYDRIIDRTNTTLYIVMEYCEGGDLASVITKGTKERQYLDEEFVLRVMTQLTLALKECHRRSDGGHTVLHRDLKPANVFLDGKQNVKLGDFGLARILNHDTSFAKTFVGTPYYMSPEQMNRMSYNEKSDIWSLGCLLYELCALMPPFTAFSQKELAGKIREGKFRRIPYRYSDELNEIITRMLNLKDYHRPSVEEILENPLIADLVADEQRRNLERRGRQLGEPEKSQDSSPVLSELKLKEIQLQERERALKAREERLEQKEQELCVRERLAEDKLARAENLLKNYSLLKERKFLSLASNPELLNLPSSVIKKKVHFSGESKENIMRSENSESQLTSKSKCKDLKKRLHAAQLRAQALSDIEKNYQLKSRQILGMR
# [15] = target: T6, Serine/threonine-protein kinase Nek2 (Homo sapiens); settings: at 1 µM
# [16] = target: Serine/threonine-protein kinase Nek6 (Homo sapiens) (UniProt Q9HC98); settings: at 0.1 µM
# Sequence of Serine/threonine-protein kinase Nek6 (Homo sapiens) (Q9HC98 whole entry): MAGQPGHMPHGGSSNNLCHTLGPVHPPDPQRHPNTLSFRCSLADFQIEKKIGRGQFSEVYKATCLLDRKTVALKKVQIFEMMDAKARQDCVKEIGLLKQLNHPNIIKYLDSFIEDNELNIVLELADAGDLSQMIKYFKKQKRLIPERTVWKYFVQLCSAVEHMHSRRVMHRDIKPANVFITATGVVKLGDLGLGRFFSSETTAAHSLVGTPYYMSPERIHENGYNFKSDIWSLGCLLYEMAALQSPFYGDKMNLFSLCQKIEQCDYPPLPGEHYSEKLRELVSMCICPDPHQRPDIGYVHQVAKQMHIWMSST
# [17] = target: Serine/threonine-protein kinase Nek6 (Homo sapiens) (UniProt Q9HC98); settings: at 1 µM
# [18] = target: Serine/threonine-protein kinase Nek7 (Homo sapiens) (UniProt Q8TDX7); settings: at 0.1 µM
# Sequence of Serine/threonine-protein kinase Nek7 (Homo sapiens) (Q8TDX7 whole entry, looked up): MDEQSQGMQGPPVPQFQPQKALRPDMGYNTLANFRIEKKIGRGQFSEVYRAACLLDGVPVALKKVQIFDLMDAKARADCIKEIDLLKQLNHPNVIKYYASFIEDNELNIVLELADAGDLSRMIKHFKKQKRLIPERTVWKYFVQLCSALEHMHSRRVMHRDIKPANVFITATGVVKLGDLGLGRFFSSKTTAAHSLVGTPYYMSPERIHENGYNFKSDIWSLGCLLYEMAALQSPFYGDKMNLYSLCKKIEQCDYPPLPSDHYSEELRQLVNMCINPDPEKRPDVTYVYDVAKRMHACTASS
# [19] = target: Serine/threonine-protein kinase Nek7 (Homo sapiens) (UniProt Q8TDX7); settings: at 1 µM
# [20] = target: T7, Serine/threonine-protein kinase Nek9 (Homo sapiens) (UniProt Q8TD19); settings: at 0.1 µM;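 further: reported value is the mean percent inhibition of NEK9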
# T7 sequence (whole entry): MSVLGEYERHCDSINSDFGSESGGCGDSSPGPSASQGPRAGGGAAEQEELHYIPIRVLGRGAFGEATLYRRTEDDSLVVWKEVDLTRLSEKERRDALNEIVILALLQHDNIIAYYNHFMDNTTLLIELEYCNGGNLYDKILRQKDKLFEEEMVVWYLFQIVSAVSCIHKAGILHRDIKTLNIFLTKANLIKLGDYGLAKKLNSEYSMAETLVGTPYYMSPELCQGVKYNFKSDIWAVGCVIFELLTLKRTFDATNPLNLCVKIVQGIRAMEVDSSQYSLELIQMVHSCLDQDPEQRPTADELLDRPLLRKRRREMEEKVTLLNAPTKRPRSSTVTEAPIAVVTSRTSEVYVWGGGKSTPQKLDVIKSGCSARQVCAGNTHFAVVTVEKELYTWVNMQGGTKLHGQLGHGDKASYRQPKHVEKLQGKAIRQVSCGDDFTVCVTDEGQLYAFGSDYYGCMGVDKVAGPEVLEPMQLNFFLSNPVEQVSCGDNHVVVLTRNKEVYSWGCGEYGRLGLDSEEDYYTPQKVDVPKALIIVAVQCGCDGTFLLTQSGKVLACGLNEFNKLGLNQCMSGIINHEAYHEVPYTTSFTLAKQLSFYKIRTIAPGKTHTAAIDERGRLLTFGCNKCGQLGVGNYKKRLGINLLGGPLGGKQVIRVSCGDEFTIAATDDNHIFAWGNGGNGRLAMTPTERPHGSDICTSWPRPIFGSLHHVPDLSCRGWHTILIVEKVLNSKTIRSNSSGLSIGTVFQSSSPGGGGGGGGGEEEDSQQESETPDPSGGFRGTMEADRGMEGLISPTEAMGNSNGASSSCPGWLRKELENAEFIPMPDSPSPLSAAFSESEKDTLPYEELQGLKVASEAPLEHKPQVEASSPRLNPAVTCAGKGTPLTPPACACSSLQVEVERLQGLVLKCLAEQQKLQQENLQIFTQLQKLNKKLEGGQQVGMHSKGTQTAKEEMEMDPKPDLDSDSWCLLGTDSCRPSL
# Sequence of Sphingosine kinase 1 (Homo sapiens) (Q9NYA1 whole entry): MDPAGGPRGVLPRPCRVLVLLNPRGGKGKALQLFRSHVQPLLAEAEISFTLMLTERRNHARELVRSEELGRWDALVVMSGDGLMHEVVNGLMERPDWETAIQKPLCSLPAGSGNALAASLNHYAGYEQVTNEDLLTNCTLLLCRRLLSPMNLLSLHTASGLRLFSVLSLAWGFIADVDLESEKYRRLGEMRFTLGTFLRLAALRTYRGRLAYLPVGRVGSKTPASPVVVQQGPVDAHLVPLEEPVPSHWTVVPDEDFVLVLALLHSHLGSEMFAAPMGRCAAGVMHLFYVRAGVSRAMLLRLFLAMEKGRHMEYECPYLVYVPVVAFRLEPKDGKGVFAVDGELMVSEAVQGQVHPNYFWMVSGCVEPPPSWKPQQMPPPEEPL
smiles,measurement,setting,value
NS(=O)(=O)c1ccc(N/N=C2\C(=O)Nc3ccc(-c4cnco4)cc32)cc1,inhibition,[1],1.01%
same,inhibition,[2],1.12%
same,inhibition,[3],-1.25%
same,inhibition,[4],5.69%
same,inhibition,[5],15.2%
same,inhibition,[6],1.42%
same,inhibition,[7],35.1%
same,inhibition,[8],2.62%
same,inhibition,[9],10.4%
same,inhibition,[10],5.68%
same,inhibition,[11],26.5%
same,inhibition,[12],0.9%
same,inhibition,[13],-0.1%
same,inhibition,[14],2.64%
same,inhibition,[15],1.79%
same,inhibition,[16],1.55%
same,inhibition,[17],1.55%
same,inhibition,[18],2.6%
same,inhibition,[19],8.73%
same,inhibition,[20],2.34%
